Reference: PubChem BioAssay (NCATS)
Results filed as inconclusive are left out. Calls of active or inactive are those of the source. Calls come from the whole dose curve; as a rule, active = well fitted inhibition curve with a large enough effect; inconclusive = small, poorly fitted or top-dose-only effect; inactive = flat fitted curve, though single readings scatter.

test system: Zika virus NS2B-NS3 protease; experiment: Primary screen GU AMC qHTS for Zika virus inhibitors (AID 1347154); conditions: Zika NS2B-NS3 unlinked protease, AMC fluorogenic substrate; series mostly up to 54.1 µM; activity change, negative = inhibition: at the top concentration;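 note: 0% = no-inhibitor control and -100% = no-enzyme control; nearly all actives have a fitted effect of over 70% in size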
Summary of the method: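 Unlinked Zika NS2B hydrophilic domain–NS3 protease complex at 25 nM in 10 mM Tris-HCl pH 8.0, 0.01% Tween 20, with an AMC peptide substrate. Fluorescence change (340/450 nm) over 15 min at room temperature, normalized to controls, fitted to 4-parameter Hill.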

**Q.** Which “activity change, negative = inhibition” value does the source give for Cc1nc2sccn2c(=O)c1CCN1CCC(=C(c2ccccc2)c2ccc(F)cc2)CC1 here?
**A.** -15.8% (inactive)

**Q.** Which activity change, negative = inhibition does the source give for CCCCCC(O)c1cccc(OCc2ccc3ccccc3n2)c1 (stereo unspecified) here?
**A.** 14.2% [at 6.83 µM] (inactive)

**Q.** For O=C(O)Cc1ccc(-c2ccccc2)cc1, which “activity change, negative = inhibition” value is on record?
**A.** 0.212% (inactive)

**Q.** With O=C(OCc1ccccc1)c1ccccc1 as the molecule, how does the “activity change, negative = inhibition” value read?
**A.** -1.37% (inactive)

**Q.** How did the “activity change, negative = inhibition” value turn out when Cc1c(Nc2ncccc2C(=O)O)cccc1C(F)(F)F was run?
**A.** -2.54% (inactive)

**Q.** COc1cc2c3cc1Oc1cc(ccc1O)C[C@@H]1c4c(cc(OC)c(O)c4Oc4ccc(cc4)C[C@@H]3N(C)CC2)CC[N+]1(C)C was tested. Which “activity change, negative = inhibition” value did it give?
**A.** -2.37% (inactive)

**Q.** With NC(=O)C(c1ccccc1)(c1ccccc1)[C@@H]1CCN(CCc2ccc3c(c2)CCO3)C1 as the molecule, how does the “activity change, negative = inhibition” value read?
**A.** -8.28% (inactive)

**Q.** For CN(C)CCn1nnnc1SCC1=C(C(=O)O)N2C(=O)[C@@H](NC(=O)Cc3csc(N)n3)[C@H]2SC1, which “activity change, negative = inhibition” value is on record?
**A.** 4.57% (inactive)

**Q.** Which “activity change, negative = inhibition” value does the source give for O=c1cc(-c2ccccc2)oc2ccccc12 here?
**A.** -5.73% [at 104 µM] (inactive)

**Q.** How did the “activity change, negative = inhibition” value turn out when S=c1[nH]c2ccccc2s1 was run?
**A.** -3.33% [at 104 µM] (inactive)

**Q.** Nc1c(CC(=O)O)cccc1C(=O)c1ccc(Br)cc1 was tested. Which “activity change, negative = inhibition” value did it give?
**A.** -5.02% (inactive)

**Q.** With O=C1CN(/N=C/c2ccc([N+](=O)[O-])o2)C(=O)N1 as the molecule, how does the “activity change, negative = inhibition” value read?
**A.** -8.24% (inactive)

**Q.** Which “activity change, negative = inhibition” value does the source give for Cc1cc(O)c2ccccc2c1O here?
**A.** -3.72% (inactive)

**Q.** How did the “activity change, negative = inhibition” value turn out when c1ccc(CCNc2nc(-c3ccccc3)cs2)cc1 was run?
**A.** -11.5% (inactive)

**Q.** Which “activity change, negative = inhibition” value does the source give for Cc1c(N)c(=O)n(-c2ccccc2)n1C here?
**A.** 7.27% (inactive)

**Q.** O=C(O)Cc1ccc2c(c1)C(=O)c1ccccc1CO2 was tested. Which “activity change, negative = inhibition” value did it give?
**A.** -0.0253% (inactive)

**Q.** Which “activity change, negative = inhibition” value does the source give for O=C(O)c1cc(=O)c2ccccc2[nH]1 here?
**A.** -14% (inactive)

**Q.** Which “activity change, negative = inhibition” value does the source give for CC(C(=O)O)c1ccc(C(=O)c2ccccc2)s1 (stereo unspecified) here?
**A.** -5.98% (inactive)

**Q.** For COc1cc(NC(C)CCCN)c2ncccc2c1 (stereo unspecified), which “activity change, negative = inhibition” value is on record?
**A.** -3.81% (inactive)

**Q.** How did the “activity change, negative = inhibition” value turn out when CN1CCc2ccccc2Cc2[nH]c3ccccc3c2CC1 was run?
**A.** 24.7% (inactive)

**Q.** Cc1ccc(C(=O)c2ccc(CC(=O)O)n2C)cc1 was tested. Which “activity change, negative = inhibition” value did it give?
**A.** -2.61% (inactive)

**Q.** CCCCC1C(=O)N(c2ccccc2)N(c2ccc(O)cc2)C1=O (stereo unspecified) was tested. Which “activity change, negative = inhibition” value did it give?
**A.** -12.2% (inactive)

**Q.** N#C/C(=C\c1ccc(O)c(O)c1)C(=O)NCc1ccccc1 was tested. Which “activity change, negative = inhibition” value did it give?
**A.** 15.3% (inactive)

**Q.** For COC(=O)C1=C(C)NC(C)=C(C(=O)OCC(C)=O)C1c1ccccc1[N+](=O)[O-] (stereo unspecified), which “activity change, negative = inhibition” value is on record?
**A.** -2.21% (inactive)

**Q.** For O=C(/C=C/c1ccccc1)NCCO, which “activity change, negative = inhibition” value is on record?
**A.** -9.4% (inactive)

**Q.** For CCCCCCCCCCCCOCCO, which “activity change, negative = inhibition” value is on record?
**A.** -0.857% (inactive)

**Q.** For O=C(O)c1cc([N+](=O)[O-])ccc1NCCCc1ccccc1, which “activity change, negative = inhibition” value is on record?
**A.** 4.05% (inactive)

**Q.** Which “activity change, negative = inhibition” value does the source give for CC(=O)SCC(CC(=O)c1ccc(C)cc1)C(=O)O (stereo unspecified) here?
**A.** -2.95% (inactive)

**Q.** How did the Potency turn out when Cc1ccc2c(n1)Oc1ccc(C(C)C(=O)OCC(=O)N(C)C)cc1C2 (stereo unspecified) was run?
**A.** inactive

**Q.** NCCO was tested. Which “activity change, negative = inhibition” value did it give?
**A.** 1.7% [at 104 µM] (inactive)

**Q.** C=CCCCCCCCCC(=O)O was tested. Which “activity change, negative = inhibition” value did it give?
**A.** -0.57% (inactive)

**Q.** With CCOc1ccc2nc(S(N)(=O)=O)sc2c1 as the molecule, how does the “activity change, negative = inhibition” value read?
**A.** -18.6% (inactive)

**Q.** O=C(O)Cc1cccc(-c2cc(CCCCCCc3ccc(O[C@H]4O[C@H](CO)[C@@H](O)[C@H](O)[C@@H]4O)c(-c4cccc(CC(=O)O)c4)c3)ccc2O[C@H]2O[C@H](CO)[C@@H](O)[C@H](O)[C@@H]2O)c1 was tested. Which activity change, negative = inhibition did it give?
**A.** 1.91% [at 0.59 µM] (inactive)

**Q.** For CC(C(=O)O)c1ccc(C(=O)c2cccs2)cc1 (stereo unspecified), which “activity change, negative = inhibition” value is on record?
**A.** -6.05% (inactive)

**Q.** For C#C[C@]1(O)CC[C@H]2[C@@H]3CCc4cc(O)ccc4[C@H]3CC[C@@]21C, which “activity change, negative = inhibition” value is on record?
**A.** -8.29% (inactive)

**Q.** With Nc1cc(-c2ccncc2)c[nH]c1=O as the molecule, how does the “activity change, negative = inhibition” value read?
**A.** -0.851% (inactive)
